The results in this text go back to PubChem BioAssay (NCI).

Molecules are shown by their SMILES. Compounds without any hit were thinned out: in the full panel of roughly 83,000, 20% have a hit.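 For each line, cells grew in 96-well plates with the test compound present at a single concentration for 48 hours.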 Unmarked numbers belong to inactive results. The source made the active and inactive calls.

The assay has as its system MDA-MB-435 melanoma. Description: NCI-60 one-dose screen, 48 h (100 = growth as untreated, 0 = no growth, -100 = all killed). To be noted: 10 µM unless noted. As to the method:
Growth inhibition of the MDA-MB-435 human Melanoma tumor cell line is measured as a screen for anti-cancer activity. Cells are grown in 96 well plates and exposed to the test compound for 48 hours. Compounds are tested at a single concentration, which is 10^-5 M for most compounds. The reported endpoint is percent growth (GI% or GIPRCNT), where numbers from 0 - 100% represent growth inhibition, and numbers from -100% - 0 represent cell death. For example, a value of 40 represents 60% growth inhibition. A value of 0 means no net growth occurred over the course of the experiment. A value of -40 indicates 40% of cells at the beginning of the experiment died by the end of the experiment. A value of -100 means all cells are dead at the end of the experiment.
NCI-60 Human Tumor Cell Lines Screen was performed using the standard one-dose NCI protocol, which is described in more detail at https://dtp.cancer.gov/discovery_development/nci-60/default.htm.
Compounds with GIPRCNT values below 10 were considered active. Activity score was based on GIPRCNT using the following formula: […]
Score is 0 for GIPRCNT values of 100 or above, 50 for GIPRCNT values of 0, and 100 for GIPRCNT values of -100.
As to `CN1C(=O)/C(=C/c2ccc(C(=O)Nc3ncc(Cc4cccc(Cl)c4)s3)cc2)SC1=S`, the growth was 5.05% (active).
In the case of `CC1(C)N=C(N)N=C(N)N1c1ccc(CCCCc2ccccc2)c(Cl)c1` it was 27.8%; in that of `O=C(Nc1ccccc1N1CCCC1=O)c1oc2ccc(F)cc2c1-c1cnn(-c2ccccc2)c1`, 62.2% [50 µM]; in that of `CCN1C(=O)N(CC)C2C1NN=c1s/c(=C3\C(=O)N(CC(C)C)c4ccccc43)c(=O)n12` (stereo not given), -16.4% (active).
With `O=C(CCCCCCN1CC(=O)N2[C@H](c3ccc(Br)cc3)c3[nH]c4ccccc4c3C[C@@H]2C1=O)NO`, the growth was 26.2%.
`Cc1ccc(-c2nc(SCc3nc4cc(Cl)c(Cl)cc4[nH]3)[nH]c(=O)c2C#N)cc1`: the growth was 105%.
In the case of `CN(C)c1ccc(/C=C(\C#N)c2cc3ccccc3[nH]2)cc1` it was -25.4% (active).
In the case of `O=C(N=Nc1c(O)[nH]c2ccccc12)Nc1ccc(F)cc1` it was 98.3%; in that of `C#CC#CC#CC#CC#CC#CC#CC#CCC1OC[C@H](COC(=O)O[C@@H](C(=O)O[C@H]2C[C@@]3(O)[C@@H](OC(=O)c4ccccc4)[C@@H]4[C@]5(OC(C)=O)CO[C@@H]5C[C@H](O)[C@@]4(C)C(=O)[C@H](OC(C)=O)C(=C2C)C3(C)C)[C@@H](NC(=O)c2ccccc2)c2ccccc2)O1` (stereo not given in full), -48% (active); in that of `O=C(/C=C/c1cccc(Cl)c1Cl)Nc1ncc(Cc2ccccc2Cl)s1`, -46.5% (active).
Regarding `Cn1cc(-c2csc(-c3cn(CCCN4CCOCC4)c4ccccc34)n2)c2cccnc21`, the growth was 91.6%.
In the case of `CCCCCCCCCCCCCCCCCCOc1ccccc1CC(=O)NCC[N+]1(C)CCCCC1` it was 60.5%.
In the case of `O=C(Cc1ccc(NC(=O)c2cccc(Cl)c2)cc1)NCc1ccccc1` it was -30.1% (active).
In the case of `O=C1/C(=C/c2ccccn2)NC(=S)N1c1ccccc1Cl` it was 67.4%; in that of `C=C(CNCCO)[C@@H]1CC[C@]2(CO)CC[C@]3(C)[C@H](CC[C@@H]4[C@@]5(C)CCC(N)C(C)(C)[C@@H]5CC[C@]43C)[C@@H]12` (stereo not given in full), -44% (active).
`CC(=O)c1sc2sc(C(C)=O)c(C)c2c1C`: the growth is 102%.
In the case of `CCOC(=O)c1ccccc1-c1c2ccc(=[N+](C)C)cc-2oc2cc(N(C)C)ccc12` it was 11.8%.
On to `CSC(SC)=C(C#N)c1nc2ccccc2s1`, for which the growth was 76.5%.
For the compound `CN(C)CCN1C(=O)c2cccc3c(/C=C/CN4C(=O)c5cccc6cccc(c56)C4=O)ccc(c23)C1=O`, the growth was 89.3%.
As for `C#CCOc1cccc(-c2ncnc3cc(NC(=O)C=C)ccc23)c1`, the growth was 30%.
In the case of `CCCC(CC)(C(=O)Nc1ccc2nc(C)cc(N)c2c1)C(=O)Nc1ccc2nc(C)cc(N)c2c1`, the growth was 108%.
On to `O=C(N/N=C/c1cc(Cl)ccc1O)c1ccccc1Nc1ccnc(C(F)(F)F)c1`, for which the growth is 35.2%.
On to `Nc1nc(NC(=O)Nc2ccc(C(=O)O)cc2)nn1-c1ccc(S(N)(=O)=O)cc1`, for which the growth was 98.2%.
`NC(=O)c1cnc(Nc2cccc(N)c2)nc1NCCCNC(=O)C1CCC1`: the growth is 82.6%.
In the case of `COc1ccc2c(c1)c(-c1nc(-c3c[nH]c4ncccc34)cs1)cn2CCO`, the growth is 66.5%.
In the case of `NNCCc1ccc(NC(=O)CCCc2ccc(C(=O)Nc3ccccc3N)cc2)cc1` it was 71.1%; in that of `CNC(=O)c1cc(Oc2cccc3nc(NC(=O)Nc4cc(C(F)(F)F)ccc4Cl)ccc23)ccn1`, 74.1%; in that of `CCCCCCCCCCCCCOC(=O)c1c(C)[nH]c(/C=C2\N=C(c3ccc[nH]3)C=C2OC)c1C`, 19.2%.
For `CCNc1ccc(-c2nc3ccccc3n3cccc23)cc1`, the growth is 80.7%.
In the case of `O=C(/C=C/C12c3ccccc3C(c3ccccc31)C1C(=O)NC(=O)C12)c1ccc(Br)cc1` (stereo not given) it was 18.5%; in that of `C=C1C(=O)O[C@H]2[C@H]1CC/C(COC(=O)c1cc3cc(Cl)ccc3[nH]1)=C\CC[C@@]1(C)O[C@@H]21`, -91.7% (active); in that of `NC(=O)c1cccc([C@@H]2O[C@H](CO)[C@@H](O)[C@H]2O)c1`, 106%.
In the case of `Cn1cc(-c2csc(-c3c[nH]c4ccc(F)cc34)n2)c2ccnc(Cl)c21` it was 88.2%; in that of `O=C(C1CCCCC1)[C@@H]1[C@]2(C(=O)NC3CCCCC32)[C@@H]2CCCN2[C@@]12C(=O)NC1CCC(Cl)CC12` (stereo not given in full), -91% [100 µM] (active); in that of `Cc1ccc(-c2nc(N3CCNCC3)c3oc(-c4ccc(C)cc4)nc3n2)cc1`, -77.1% (active).
In the case of `COc1ccc(-c2n[nH]c(=O)c3nc(NC(=S)Nc4ccc(Oc5ccccc5)cc4)sc23)cc1` it was 97.3%; in that of `CCO/C=N/C1=C(C#N)C(c2ccc(F)cc2)c2sc3c(F)cccc3c2O1` (stereo not given), -23.7% (active); in that of `O=C(Nc1ccccc1[N+](=O)[O-])c1ccc(Cl)c(Cl)c1`, 102%.
`N#C/C(=C\c1ccc([N+](=O)[O-])cc1)n1nnc2cc(F)c(F)cc21`: the growth was 41.1%.
In the case of `Nc1nc(N)c(N=Nc2ccccc2)c(-c2ccccc2)n1` it was 73.1%.
